Experimental data reported in ChEMBL document CHEMBL4513216, “Probing the Open Global Health Chemical Diversity Library for Multistage-Active Starting Points for Next-Generation Antimalarials” (ACS Infect Dis, 2020).
Hit rate of the full screen: of about 69,000 compounds, about 8,600 (12%) showed an effect of 50% or more. Only a selection was taken, and strong results are over-represented in it overall.

Test system: Plasmodium berghei
Experiment: Screen against P. berghei liver stage (PbLuc), transformed with Luciferase, at 10uM
Type: functional, HepG2
Details: tested at 10 uM

Compound | INHIBITION [%]
CCCN1CCC(Cc2nc(CN3CCN(C)CC3)no2)CC1 | 54.4
Cc1ccnc(NCc2cn3c(C)csc3n2)n1 | -125
O=C(NCC1CCOC1)c1csc(-c2ccccc2)n1 (centres undefined) | -10.6
O=C(NCC1(O)CCSCC1)c1ccoc1 | -2.04
O=S(=O)(NCCn1ccc(-c2ccccn2)n1)C1CCCCC1 | 40
c1cnc(NC2COC3(CCN(Cc4cccs4)CC3)C2)nc1 (centres undefined) | -23.8
O=C1CCC2(CCC(NC3CCOC3)CC2)N1Cc1ccccc1 (centres undefined) | -17.1
FC(F)Oc1ccccc1CNCc1cc(Br)c2c(c1)OCO2 | 58.6
CC1CN(C)c2ccccc2CN1C(=O)c1cc[nH]c(=O)c1 (centres undefined) | -18.3
Cc1ncc(C(=O)N2CCCC(n3nc(C)nc3C)C2)c(C(C)C)n1 (centres undefined) | -3.15
C=C(C)CN1CCC(C(=O)c2cc(F)ccc2F)CC1 | 5.03
Cc1ccc(CN(C)C(=O)CN2CC(n3cccn3)C2)o1 | 28.4
COCc1ccc(C(=O)NCCCNc2ccc(C(F)(F)F)cn2)cc1 | 24.15
Cc1cc(CN2CCN(C(=O)c3ccc(=O)n(C)c3)CC2)no1 | 7.19
CS(=O)(=O)NC[C@H]1Cn2c(-c3ccc(F)cc3)cnc2CO1 | 51.7
CCS(=O)(=O)CC(=O)NC(c1ccc(F)cc1)C1CCCC1 (centres undefined) | 42.6
CCN1CCCC1CN(Cc1cc[nH]n1)CC1CCN(CCOC)CC1 (centres undefined) | 45
Cc1nccn1C1CCCN(C(=O)COCC2CC2)C1 (centres undefined) | 22.9
CC(O)(CNC(=O)NCCc1ccc2c(c1)CCO2)c1ccsc1 (centres undefined) | 30.8
N#Cc1cccc(Cl)c1NC1CCN(CC(N)=O)CC1 | 13.2
Cc1cc(C)c(CNc2cnn(CC(O)CN(C)C)c2)c(C)c1 (centres undefined) | 29.8
NS(=O)(=O)CCCC(=O)N1CCC2(CC1)c1ccccc1CC2O (centres undefined) | -38.8

Compound | INHIBITION [%]
O=C([C@@H]1COC[C@H]2CN(C3CCCC3)C[C@H]21)N1CCC(F)CC1 | 50.3
O=C(NCc1cccnc1N1CCCC(O)C1)c1ccsc1 (centres undefined) | 74.3
NCC1Cc2cccc(-c3nccc(N4CCC(O)CC4)n3)c2O1 (centres undefined) | 92.1
CC(C)CNC(=O)c1ccc2nnc(C3CCN(S(C)(=O)=O)C3)n2c1 (centres undefined) | 40.9
CCOc1cc(CNC(=O)NC2CC=CC2)ccc1OC(F)F | 23.9
NC(=O)C1CCN(C(=O)c2cc(Br)ccc2-n2cnnn2)CC1 | 28.6
Cc1ccc(CN(C)Cc2nc3ccc(F)cc3[nH]2)cn1 | 44.2
CCn1cnnc1CNC(=O)N1CCN(C(C)C)CC1 | 21.5
CC(C)N1CCO[C@@H]2CN(C(=O)Cc3cccs3)CC[C@@H]2C1 | 59.3
CNC(=O)COc1ccccc1CNC1CCc2ncnn2C1 (centres undefined) | 63.6
CC(C)c1nnc2n1CCN(C(=O)c1ccnc(N(C)C)c1)C2 | 42
CN1CCC(NC(=O)C2CN(c3cncnc3)CCO2)CC1 (centres undefined) | 14.7
O=S1(=O)C[C@@H]2[C@H](C1)N(Cc1cc(F)cc(Cl)c1)CCN2CCO | 58.5
O=C(c1cccc(-c2ccc(F)cc2)c1)N1CCCC(O)(CO)CC1 (centres undefined) | -122
CC(=O)N1CCC(c2cc3c(ncn3C)c(-c3cnn(C)c3)n2)CC1 | 33.4
CC(C)CNC(=O)c1c(-n2cnnn2)sc2c1CCC2 | 14.2
CN(Cc1ncc[nH]1)C(=O)C(C)(C)NC(=O)c1cccs1 | 9.79
CCn1c(N)nc2cc(C(=O)NCCNc3ncccc3C)cnc21 | -87.1
CN(C)Cc1nc2c(o1)CN(S(=O)(=O)c1cccs1)C2 | 34
CCc1cc(NCC(O)CN2CCCCC2)ncn1 (centres undefined) | 27.4
CC(=O)c1cc(CN2C[C@@H]3CC[C@H]2CN(S(=O)(=O)N(C)C)C3)cs1 | 80.1
CCN(C)S(=O)(=O)NCC(C)(O)c1ccsc1 (centres undefined) | 31.7

Compound | INHIBITION [%]
Cc1nc(CN2CCCN(CC(=O)N(C)CCC#N)CC2)no1 | 36.5
COc1nccnc1N1CCC2(CCCN(C(C)C)C2=O)C1 (centres undefined) | -9.17
Cc1cccc(CN2CCCC3(CCN(c4cccnc4)C3=O)C2)n1 (centres undefined) | 29
Cc1cnn(CC2CCCCN2C(=O)c2ccc3c(c2)nnn3C)c1 (centres undefined) | -17.8
CCn1cnc(NC(=O)N2CCCC(c3ccccc3)CC2)n1 (centres undefined) | 22.4
CC(NS(N)(=O)=O)c1ccc(OCc2ccc(F)cc2)cc1 (centres undefined) | 14.6
c1ccc2c(c1)COC1(CCCCC1)N2 | -30
OC1(CNc2ccccc2)CCNCC1 | 20.9
CCc1nccn1C1CCCN(C(=O)c2ccc3c(c2)OCO3)C1 (centres undefined) | 34.9
Cc1ccccc1OCCCC(=O)NCc1ccnc(O)c1 | 9.6
CCc1ccc(O)c(C(=O)NC2CCN(S(=O)(=O)CC)CC2)c1 | 44.2
CC(=O)c1cc(CC(=O)NCc2ccc(F)cc2)cs1 | -38.2
CCS(=O)(=O)N[C@H]1CN(CC(C)(C)N2CCOCC2)C[C@@H]1C1CC1 | 18.5
CCc1noc(C(C)N2CCN(CCN3CCCC3=O)CC2)n1 (centres undefined) | -0.113
N#Cc1cc(F)c(N2CCC(NS(=O)(=O)c3cccs3)CC2)c(F)c1 | 62.9
Cc1nc(N2CCN(C(=O)c3ccccn3)CC2)c2c(n1)c(C)nn2C | 12.6
Cc1nn2cc(CNc3nccc(CCC(F)(F)F)n3)nc2s1 | -4.91
CCC(=O)N1CCC(NC(=O)c2cccc(-n3ccnc3)c2)C1 (centres undefined) | 2.43
CCc1nc(CN2CCCN(C(=O)c3cccn3C)CC2)cs1 | -69.6
O=C(NN1CCCc2ccccc21)c1c[nH]c(=O)[nH]1 | 32.3
CNC(=O)CN1C(=O)CN(C(=O)COC)CCC(OC)c2ccccc21 (centres undefined) | 48.7
O=S1(=O)c2ccccc2C2(CCN(Cc3ccccc3)C2)N1CC1CC1 (centres undefined) | 81.3

Compound | INHIBITION [%]
CC(C)(C)c1nc(CN(Cc2cccs2)C2CCS(=O)(=O)C2)no1 (centres undefined) | 34.7
CC1CCN(C(=O)[C@@H]2C[C@@H]3CCN(Cc4nccs4)C[C@H]3O2)CC1 | 53.9
CCc1ccc(C(=O)N2CCCC(CNS(C)(=O)=O)C2)o1 (centres undefined) | -26.6
CC(C)OCCCNC(=O)C1CCCN(c2ccc3nncn3n2)C1 (centres undefined) | 32.3
COCCNC(=O)[C@H]1CN(Cc2csc(C)n2)C[C@H]2OCC[C@@H]12 | 24.9
CN(C)S(=O)(=O)N1CC[C@]2(C[C@H](Oc3ncccc3F)CO2)C1 | 34.1
COCCN1CCC(CN(C)c2nc3c(s2)c(C)nn3C)CC1 | 64.4
Cc1cnc(NC2CCc3c(ccc(=O)n3C)C2)nc1 (centres undefined) | -14.3
CCN(CC(=O)N(C)C)C(=O)c1ccc(-c2nc(C)cs2)cc1 | 30.9
CCN1CCCN(C(=O)c2cnc(OC(C)C)c(Cl)c2)CC1 | 60.1
CN(CCC#N)C(=O)CN(C1CC1)C1CCc2ccccc21 (centres undefined) | -4.15
O=c1c(NCc2ccco2)c(NCC(O)CN2CCOCC2)c1=O (centres undefined) | 48.9
Cn1ncc2c(=O)[nH]c(CN3CCCC3c3ccsc3)nc21 (centres undefined) | -19.6
Cc1cccc(-n2ncc(C(=O)N3CCn4c(C)nnc4C3)c2C)c1 | 60.6
O=C(NCCNC(=O)C1Cc2cc(F)ccc2O1)C1CCCCC1 (centres undefined) | -0.529
COc1nsc2nc(C3CCCN3C(C)=O)ccc12 (centres undefined) | 26.12
O=C(c1ccc(-c2ccccc2)[nH]c1=O)N1CCN(C2CC2)CC1 | 32.8
Cc1cc(CNC(=O)N(Cc2ccc(F)cc2F)C2CC2)no1 | 44.1
CCOCC(=O)NC1(c2nc(C)cs2)CCCC1 | 25.2
CCS(=O)(=O)NC[C@]12COC[C@H]1CN(Cc1ccncc1)C2 | 53.9
Cc1ccc(CN(C)C(=O)CN2CCCC(Cn3cncn3)C2)o1 (centres undefined) | 15.6
c1cncc(CN2Cc3nccn3CC(Cn3cccn3)C2)c1 (centres undefined) | 30.3

Compound | INHIBITION [%]
Cc1ccc(CN(C(=O)c2cccc(NC(N)=O)c2)C2CC2)o1 | 17.9
Cc1c(C(=O)N2CCCSCC2)nnn1-c1ccccc1Cl | 26
Cc1ccc(N2CCCc3sc(C(=O)NCCC#N)nc32)nn1 | 35.8
O=c1ccc(-n2ccnc2)nn1CCNS(=O)(=O)c1ccc(Br)cc1 | 59.3
Cc1cc(C2CCCN2C(=O)NCc2cccnc2OC(C)C)on1 (centres undefined) | 29
O=C(NCC1CC1)[C@H]1C[C@@H]2CCN(Cc3nccs3)C[C@@H]2O1 | 25
O=C(NC1CC1)N1CC[C@H]2[C@H]1CCN2c1ncccn1 | -4.82
COc1ccccc1NC(=O)NC1(c2noc(CN(C)C)n2)CCCC1 | 48.1
Cc1noc(C)c1CN1CC[C@H]2OCC[C@@]2(C(=O)N2CCCO2)C1 | 37.5
Cc1cnc(N2CCc3c(CN(C)Cc4ccco4)cncc3C2)nc1 | 66.8
Cn1c(Cn2ccnc2)nnc1C1CCN(C(=O)c2ccncc2)CC1 | -22.1
Cc1noc(C)c1CN1CCCC1c1nnc2ccccn12 (centres undefined) | 17.5
CNC(=O)c1ccc(C2CN(C(=O)c3cnn(C)c3)CCO2)nc1 (centres undefined) | 29.2
CCn1nc(C)c(CN(CCCOC)Cc2ccccn2)c1C | 41.5
CC(CNC(=O)CCc1ccccn1)c1ccsc1 (centres undefined) | 22.2
Nc1ncccc1C(=O)NCc1ccc(Br)cc1 | -26.3
O=C(OCc1ccccc1)N1CC[C@H]2CC(CO)O[C@@H]2C1 (some centres undefined) | 78.3
Cc1cc(C(=O)Nc2ccc(OCCN3CCN(C)CC3)cc2)[nH]n1 | -49.9
CN(CCC#N)C(=O)Cn1nnnc1C(C)(C)C | 61.9
COc1ccc(-c2ccccc2CCN)c(OC)c1OC | 50.8
O=C(CN(Cc1ccccc1)CC1CCOCC1)Nc1nccs1 | -1.53
